Experimental data as given in PubChem BioAssay.

Biological target: Homeobox protein Hox-A13 (Mus musculus) (UniProt Q62424)
Experiment: disruptors of Hoxa13 oligonucleotide interaction – biochemical, fluorescence polarization, labeled oligonucleotide, primary screen (AID 1185)
Conditions: Hoxa13:DNA binding, 15 min, higher = more signal, called active from +8 up or from −8 down

Homeobox protein Hox-A13 (Mus musculus), sequence (Q62424 whole entry, looked up): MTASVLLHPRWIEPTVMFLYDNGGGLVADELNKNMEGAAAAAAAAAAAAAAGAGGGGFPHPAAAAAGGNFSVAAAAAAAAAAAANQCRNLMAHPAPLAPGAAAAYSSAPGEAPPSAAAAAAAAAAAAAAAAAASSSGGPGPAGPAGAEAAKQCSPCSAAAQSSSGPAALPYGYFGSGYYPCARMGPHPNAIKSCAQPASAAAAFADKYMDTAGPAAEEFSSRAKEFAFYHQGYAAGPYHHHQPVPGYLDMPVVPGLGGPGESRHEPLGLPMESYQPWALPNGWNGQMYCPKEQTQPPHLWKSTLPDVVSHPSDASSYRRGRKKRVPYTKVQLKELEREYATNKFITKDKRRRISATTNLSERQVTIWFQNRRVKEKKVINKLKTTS

z-score, inactive:
CC(C)N1CC=CC23O[C@@H]4/C=C\CCCOC(=O)C4[C@H]2C(=O)N(CCCCCO)[C@@H]3C1=O (stereo not given in full) -4.61
[N-]=[N+]=NCc1ccccc1C[C@@]1(C(=O)O)N=C(c2ccc(OCCCO)cc2)O[C@@H]1c1ccccc1N=[N+]=[N-] -4.16
CO[C@H]1COC(=O)[C@H](C)NC(=O)CC=C[C@@H](C)[C@H](NS(=O)(=O)c2ccc(C)cc2)COC(=O)CC=C[C@@H]1C -1.62
CC(c1ccccc1)C(O)C1C=CC2C(=O)N(C)C(=O)C2N1N(c1ccccc1)c1ccccc1 (stereo not given) -4.26
CO[C@H]1COC(=O)[C@@H](C)NC(=O)CC=C[C@@H](C)[C@H](OC)COC(=O)CC=C[C@@H]1C 0.334
COc1ccc(CCN2C(=O)[C@@]3(c4ccc([N+](=O)[O-])cc4)CC(=O)N(CC45CC6CC(CC(C6)C4)C5)[C@@H]3c3ccc(CO)cc32)cc1 -2.14
O=C1C[C@@](C(=O)NCCN2CCOCC2)(c2ccc([N+](=O)[O-])cc2)[C@@H](c2ccc(CO)cc2)N1C1CCCCC1 -4.21
C[C@@H]1CC[C@H]2C(=O)N3[C@@H](CC[C@@H](C)[C@@H]3c3cccc(N4CCOCC4)c3)C(=O)N2[C@H]1c1cccc(N2CCOCC2)c1 -4.07
C#CCCCON=C1C[C@@H](O)[C@@H](O)[C@@H]2[C@@H]3C(=O)N(Cc4ccc5c(c4)OCO5)C(=O)[C@@H]3CC[C@H]12 -0.469
CCOC(=O)C[C@H]1[C@H](OC(=O)Cc2ccc3c(c2)OCO3)[C@@H](NC(=O)CC(C)C)c2cc(OCCCO)ccc2N1C(=O)c1ccccc1 -1.41
Cc1ccc(S[C@]2(C(=O)O)CC(=O)N(Cc3ccccc3)[C@@H]2c2ccc(CO)cc2)cc1 -2.96
Cc1ccc(S[C@]2(C(=O)NC(C)C)CC(=O)N(Cc3cc(C(F)(F)F)cc(C(F)(F)F)c3)[C@@H]2c2ccc(CO)cc2I)cc1 -2.81
COC(=O)C1=C(C)N(Cc2ccccc2)c2c(C(=O)OC)c(C(=O)OC)c(C(=O)OC)c(=O)n2[C@@H]1c1ccccc1 -2.2
C=C(CCCC)/C(=C/C[C@@H](OC(=O)c1ccncc1)c1ccc(CO)o1)c1cnc2ccccc2c1 -4.65
CN(C)c1ccc(C(O)C2C=CC3C(=O)NC(=O)C3N2Nc2ccc(Cl)cc2Cl)cc1 (stereo not given) -4.19
CC(C)(C)OC(=O)CC[C@]1(C(=O)NCCN2CCOCC2)N=C(c2ccc(OCCCO)cc2)O[C@H]1c1ccccc1CN=[N+]=[N-] -4.75
COc1cc2c(cc1OC)CN(C(=O)[C@H]1[C@@H]3C(=O)O[C@@H](c4ccccc4)[C@@H](c4ccccc4)N3[C@@H](c3ccc(O)cc3)[C@]13C(=O)Nc1ccc(C#CC4(O)CCCCCC4)cc13)CC2 -1.42
Cc1ccc(N2C(=O)c3ccccc3[C@](C)(C(=O)NCC(C)C)[C@@H]2c2ccc(CO)cc2)nc1 -2
CCOC(=O)C[C@H]1[C@H](OC(=O)c2ccccc2-c2ccccc2)[C@@H](NC(=O)c2ccc(-c3ccccc3)cc2)c2cc(OCCCO)ccc2N1C(=O)Cc1ccc(OC)cc1 -2.32
COc1cccc([C@@H]2[C@@H](C)CC[C@H]3C(=O)N(C)[C@@H](C(C)C)C(=O)N23)c1 -0.0898
CO[C@@H]1COC(=O)CC=C[C@H](C)COC(=O)[C@H](Cc2ccccc2)NC(=O)CC=C[C@H]1C -0.631
C=CCN1C(=O)[C@@]2(O[C@@H](CCn3cc([C@H](O)c4ccccc4)nn3)[C@H]([Si](C)(C)c3ccc(OC)cc3)[C@H]2C)c2cc(N3CCOC3=O)ccc21 -4.69
O=C(O)[C@@H]1Cc2c([nH]c3ccccc23)[C@@H](c2ccccc2)N1 0.969
CC(=O)Nc1ccc([C@H]2[C@H](C)CC[C@H]3C(=O)N4[C@@H](CC[C@@H](C)[C@@H]4c4ccc(NC(C)=O)cc4)C(=O)N32)cc1 -6.37
C=CCOC(=O)[C@@H]1[C@H]2C(=O)O[C@H](c3ccccc3)[C@H](c3ccccc3)N2[C@H](c2ccc(OCCOC(=O)[C@H]3C[C@H]4C(=O)N5CCC[C@H]5C(=O)N4[C@H]3c3ccc(O)cc3)cc2)[C@@]12C(=O)Nc1ccccc12 1.59
